# PubChem BioAssay AID463173 (ICCB-Longwood Screening Facility, Harvard Medical School, 2010)
# About 1,700 (3.3%) of roughly 52,000 compounds were called active. Cut-off read from the data, not from the text of the source: active = survival mostly below about 52% (no sharp cut-off); inactive = mostly above about 56%. The entries come from a sample that favours actives as a whole.
# Test system: Wild type
# Experiment: growth inhibition of S. aureus wild type versus tarO mutant, primary screen, teichoic acid synthesis inhibitors, RN4220, OD600 (AID 463173)
# Conditions: S. aureus RN4220 wild type/DeltatarO growth, OD600, 18 h, stronger effect = lower value, screened at 18.75 µg/mL (by protocol)
row,Structure (SMILES),survival
1,COc1ccc(C2CC(=O)c3cc(-c4nc(-c5ccc(Cl)cc5)c(C)s4)c(=O)[nH]c3C2)cc1 (stereo unspecified),71% (inactive)
2,CCOc1ccc(S(=O)(=O)n2nc(C)c(S(=O)(=O)N3CCCCC3)c2C)cc1,67% (inactive)
3,COc1ccc(-c2cn3c(n2)sc2cc(C(=O)NCCCN4CCCCCC4)ccc23)cc1,66% (inactive)
4,Cc1ccc(NS(=O)(=O)c2ccc3nc(-c4ccccc4)[nH]c3c2)cc1Cl,1% (active)
5,CC(C)OCCCn1c(SCc2ccccc2C#N)nc2c(sc3ccccc32)c1=O,76% (inactive)
6,CCC(=O)N1CCN(c2ccc(NC(=O)c3ccccc3)cc2)CC1,99% (inactive)
7,CC(=O)N1c2c(cc(Br)cc2S(=O)(=O)Nc2ccc(OC(F)(F)F)cc2)CC1C (stereo unspecified),105% (inactive)
8,COc1ccc(OC)c(CNC(=O)CN(c2ccc(C)cc2)S(=O)(=O)N(C)C)c1,80% (inactive)
9,Cc1ccc(-c2c3c(=O)n(C)c(=O)n(C)c3c3n2-c2ccccc2NC3c2ccc(C)cc2O)cc1 (stereo unspecified),-8% (active)
10,CCc1ccccc1NC(=O)c1cc2sc(Cl)cc2n1CC,90% (inactive)
11,COc1ccc(C(=O)/C=C/c2cn(CC(O)CN3CCCCCC3)c3ccccc23)cc1OC (stereo unspecified),96% (inactive)
12,O=C(O)CCCn1c(=O)oc2ccccc21,99% (inactive)
13,CCOC(=O)c1c(S(=O)(=O)N2CCC(C(=O)Nc3ccc(C)cn3)CC2)c(C)n(C)c1C,70% (inactive)
14,CCOc1ccc(C(=O)c2cnc3ccc(Cl)cc3c2S(=O)(=O)c2ccc(C)cc2)cc1,86% (inactive)
15,CCOC(=O)c1ccc(NC(=O)c2ccc(-c3cccc(Cl)c3C)o2)cc1,59% (inactive)
16,CNC(=O)c1c(NC(=O)c2ccc(S(=O)(=O)N3CCC(C)CC3)cc2)sc2c1CCC2,129% (inactive)

row,Structure (SMILES),survival
1,CCn1cc2nc(SCc3cccc(C(F)(F)F)c3)n(Cc3ccc(OC)cc3)c(=O)c2n1,71% (inactive)
2,CCC1=NN(C(=O)Cc2ccccc2)C(O)(c2ccccc2)C1 (stereo unspecified),107% (inactive)
3,Cc1cc(C)c(Cn2c3ccccc3c3cnn(CC(=O)N4CCCCCC4)c(=O)c32)c(C)c1,1% (active)
4,CCCc1ccc(OCC(=O)Nc2sc(C(=O)OCC)c(C)c2C(=O)OCC)cc1,92% (inactive)
5,CC(=O)c1ccc(S(=O)(=O)N2CCn3cccc3C2c2ccc(F)c(F)c2)cc1 (stereo unspecified),68% (inactive)
6,Cc1ccccc1OCC(=O)N1CCC(c2nc3ccccc3s2)CC1,65% (inactive)
7,CCCn1nc(NC(=O)c2cccc(Cl)c2)c2cc3cccc(C)c3nc21,87% (inactive)
8,COc1ccc(C(=O)N2CCC(c3ccncc3)CC2)cc1OC,-6% (active)
9,CC(=O)N(Cc1cccnc1)c1nc2c(C)c(C)ccc2s1,71% (inactive)
10,Cc1ccc2nc(Cl)c3cc(C(=O)N(C)C4CCCCC4)sc3c2c1,35% (inactive)
11,CCc1ccc(NC(=O)N(Cc2cn(CC)c3ccccc23)C2CCCCC2)cc1,0% (active)
12,COc1ccccc1NC(=O)CSc1nncn2c1cc1sccc12,96% (inactive)
13,CCCCOc1ccc(Cn2c(=O)oc3ccc(C)cc32)cc1OC,49% (inactive)
14,Cn1cnc(S(=O)(=O)N2CCC(C(=O)NCc3ccc(Cl)cc3)CC2)c1,95% (inactive)
15,COC(=O)c1c(NC(=O)COc2ccc(C(C)C)cc2)sc2c1CCCC2,51% (inactive)
